# In all, about 39,000 compounds went through this assay and about 3,300 (8.5%) were called active. Shown is part of a subset that was picked to be rich in actives.
# System: HepG2
# Test: cytotoxicity call (relative viability < 0.9)
# Conditions: 10 µM
row,Structure (SMILES),cytotoxicity call
1,C[C@@H]1CN([C@H](C)CO)C(=O)c2cc(NC(=O)C3CC3)ccc2O[C@@H]1CN(C)S(=O)(=O)c1ccc(Cl)cc1,inactive
2,Cc1noc(C)c1S(=O)(=O)N(C)C[C@H]1OCCCC[C@@H](C)Oc2ccc(NC(=O)Nc3ccc(F)cc3)cc2C(=O)N([C@@H](C)CO)C[C@H]1C,inactive
3,C[C@H]1CCCCO[C@@H](CN(C)Cc2ccc(C(F)(F)F)cc2)[C@@H](C)CN([C@@H](C)CO)C(=O)c2cc(NC(=O)CCC(F)(F)F)ccc2O1,active
4,C[C@@H]1CN([C@@H](C)CO)C(=O)Cc2cc(NC(=O)Nc3ccc4c(c3)OCO4)ccc2O[C@@H]1CN(C)Cc1ccc(-c2ccccc2)cc1,inactive
5,C[C@@H]1CCCCO[C@H](CN(C)C(=O)NC2CCCCC2)[C@@H](C)CN([C@H](C)CO)C(=O)c2cc(NC(=O)Nc3ccc(C(F)(F)F)cc3)ccc2O1,inactive
6,C[C@@H]1CCCCO[C@@H](CN(C)S(=O)(=O)c2ccc(Cl)cc2)[C@@H](C)CN([C@H](C)CO)C(=O)c2cc(NS(=O)(=O)c3ccccc3)ccc2O1,inactive
7,C[C@@H]1CN([C@H](C)CO)C(=O)c2cc(NC(=O)Nc3ccc(C(F)(F)F)cc3)ccc2O[C@@H]1CN(C)Cc1ccc(C(F)(F)F)cc1,active
8,CC(C)NC(=O)Nc1cccc2c1O[C@@H](CN(C)Cc1ccc(C(=O)O)cc1)[C@H](C)CN([C@H](C)CO)C2=O,inactive
9,Cc1noc(C)c1S(=O)(=O)N(C)C[C@@H]1Oc2ccc(NC(=O)Cn3cnnn3)cc2CC(=O)N([C@@H](C)CO)C[C@@H]1C,inactive
10,C[C@H](CO)N1C[C@H](C)[C@H](CN(C)C(=O)Nc2ccc(C(F)(F)F)cc2)OCCCC[C@H](C)Oc2ccc(N(C)C)cc2C1=O,inactive
11,C[C@@H](O)c1nnc(N)[nH]1,inactive
12,C[C@@H]1CN([C@H](C)CO)C(=O)c2cc(NC(=O)c3ccccc3)ccc2O[C@@H](C)CCCCO[C@H]1CN(C)Cc1ccccc1,active
13,Cc1noc(C)c1S(=O)(=O)N(C)C[C@@H]1OCCCC[C@@H](C)Oc2ccc(NC(=O)Nc3ccc(C(F)(F)F)cc3)cc2C(=O)N([C@H](C)CO)C[C@H]1C,inactive
14,O=C1c2ccccc2[C@@]2(Cc3ccccc3N(C3CC3)C2=O)[C@H](c2ccc(CO)cc2)N1Cc1ccccc1,active
15,O=C(C[C@@H]1CC[C@H]2[C@@H](COC[C@H](O)CN2Cc2ccccc2F)O1)N[C@@H]1CCN(Cc2ccccc2)C1,inactive
16,Cc1ccc(S(=O)(=O)Nc2ccc3c(c2)CC(=O)N([C@@H](C)CO)C[C@@H](C)[C@@H](CN(C)Cc2ccc(C(F)(F)F)cc2)O3)cc1,active
17,CCc1nc2c(C)cc(N3CCN(CC(=O)N4CC(O)C4)CC3)cn2c1N(C)c1nc(-c2ccc(F)cc2)c(C#N)s1,active

# Source: the antibiotic and cytotoxicity screens of Wong et al. (2023)
